CYP2C9 act: activators of human CYP2C9; recombinant CYP2C9, luciferin-H conversion, luminescence; stronger effect = higher value; factor 1 = untreated enzyme, 0 = blocked; activation factor at 5 µM; hit rate 1.4% among 96,000; AID 1024;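 active = activation factor of 2 or more for CYP2C9 at a 5 µM dose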
Target sequence (P11712 whole entry, looked up): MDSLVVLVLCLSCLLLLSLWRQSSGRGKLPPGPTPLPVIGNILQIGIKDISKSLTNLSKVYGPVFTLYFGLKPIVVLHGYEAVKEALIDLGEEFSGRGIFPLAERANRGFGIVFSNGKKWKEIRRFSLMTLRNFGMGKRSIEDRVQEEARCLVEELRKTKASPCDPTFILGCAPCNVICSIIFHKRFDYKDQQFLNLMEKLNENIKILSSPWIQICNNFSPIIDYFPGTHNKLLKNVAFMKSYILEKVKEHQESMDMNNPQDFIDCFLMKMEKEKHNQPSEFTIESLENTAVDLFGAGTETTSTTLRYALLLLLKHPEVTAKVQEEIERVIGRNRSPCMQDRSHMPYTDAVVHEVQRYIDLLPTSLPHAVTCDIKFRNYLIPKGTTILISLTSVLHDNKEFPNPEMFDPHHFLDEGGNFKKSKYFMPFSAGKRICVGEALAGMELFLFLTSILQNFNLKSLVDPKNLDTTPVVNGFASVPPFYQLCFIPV
CYP2C9 inhib: blocks human cytochrome P450 2C9; AID 777; hit rate 20% among 96,000; inhibition, % at 5 µM; CYP2C9 Supersomes, luciferin-H conversion, luminescence;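 active = blocking of liver enzyme CYP2C9 beyond about 50% at 5 µM, limit read from the data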
CYP2C19 activ: activators of human cytochrome P450 2C19 | P33261 | recombinant CYP2C19, luciferin-H EGE luminescence; stronger effect = higher value; 0 = fully inhibited enzyme, 1 = untreated enzyme | activation factor at 5 µM | 96,000 tested, under 10 active | AID 1025;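 active = activation factor of at least 2 at 5 µM in the primary screen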
Cav3 T inh: blocks human Cav3.2 T-type calcium channel; hit rate 4% among 100,000; B-score at 10 µM; Cav3.2-expressing cells, Fluo-4 calcium fluorescence FDSS; stronger effect = lower value; O95180;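 active = single-dose well whose peak fluorescence ratio is a statistical outlier from its plate by either plate-standardised score or position-corrected B-score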
CYP2C19 inhib: inhibitors of human CYP2C19 | P33261 | CYP2C19 Supersomes, luciferin-H EGE luminescence, 30 min | inhibition, % at 5 µM | hit rate 21% among 96,000 | AID 778;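 active = CYP2C19 inhibition above a set limit at 5 µM in the primary screen, cut at about 50% in these data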
A number is an active result. Shown are actives, neighbours in structure and some others; about 27% of the full set was active somewhere.

`CCN1C(=O)/C(=C2/SC(C)=C(C)N2CC)SC1=S` gave CYP2C9 act inactive, CYP2C9 inhib inactive, CYP2C19 activ inactive, Cav3 T inh inactive and CYP2C19 inhib inactive.
`Cc1ccc(C)c(S(=O)(=O)N2CCN(C(=O)c3cnccn3)CC2)c1` gave CYP2C9 act inactive, CYP2C9 inhib 51.1, CYP2C19 activ inactive, Cav3 T inh inactive and CYP2C19 inhib 50.9.
Screening CSc1cccc(NC(=O)C2CCCN(S(=O)(=O)c3cnc[nH]3)C2)c1 (stereo not drawn) returned CYP2C9 act inactive, CYP2C9 inhib 93, CYP2C19 activ inactive, Cav3 T inh inactive and CYP2C19 inhib 98.
Cc1ccc(OCc2nnc(SCC(=O)Nc3ccc4c(c3)OCCO4)n2Cc2ccco2)cc1 was read as CYP2C9 act inactive, CYP2C9 inhib 69, CYP2C19 activ inactive, Cav3 T inh -6 and CYP2C19 inhib inactive.
Cc1ccc(C(C)C)c(OCC(=O)Nn2c(C)nc3ccccc3c2=O)c1 was read as CYP2C9 act inactive, CYP2C9 inhib 84.4, CYP2C19 activ inactive, Cav3 T inh -4.97 and CYP2C19 inhib inactive.
Cc1cccc(N=C(N2CCOCC2)P(=O)(N2CCOCC2)N2CCOCC2)c1 was read as CYP2C9 act inactive, CYP2C9 inhib inactive, CYP2C19 activ inactive, Cav3 T inh inactive and CYP2C19 inhib inactive.
Screening Cc1nc2cccc(C(=O)NCc3ccccc3)c2o1 returned CYP2C9 act inactive, CYP2C9 inhib 62.1, CYP2C19 activ inactive, Cav3 T inh inactive and CYP2C19 inhib inactive.
Screening Cc1nc(C(=O)Nc2cc(Cl)ccc2Cl)nn1-c1cc(OC(C)C)c(Cl)cc1Cl returned CYP2C9 act inactive, CYP2C9 inhib 87, CYP2C19 activ inactive and CYP2C19 inhib inactive.
For Cc1nn(C)cc1C(C(=O)NC1CCCCC1)N(C(=O)Cc1cccs1)c1ccc(C(C)C)cc1 (stereo not drawn) the results were CYP2C9 act inactive, CYP2C9 inhib inactive, CYP2C19 activ inactive, Cav3 T inh -5.26 and CYP2C19 inhib inactive.
For CCOc1ccc(N(CC(=O)OC)S(=O)(=O)c2ccc3c(c2)n(C)c(=O)c(=O)n3C)cc1 the results were CYP2C9 act inactive, CYP2C9 inhib 56.1, CYP2C19 activ inactive, Cav3 T inh inactive and CYP2C19 inhib inactive.
O=C(Cc1ccc(Cl)cc1)NCCS(=O)c1ccc(Cl)cc1 (stereo not drawn) was read as CYP2C9 act inactive, CYP2C9 inhib inactive, CYP2C19 activ inactive and CYP2C19 inhib inactive.
`O=C1C2CC=C(Cl)CC2C(=O)N1CN(Cc1ccco1)CN1C(=O)C2CC=C(Cl)CC2C1=O` (stereo not drawn) gave CYP2C9 act inactive, CYP2C9 inhib inactive, CYP2C19 activ inactive, Cav3 T inh inactive and CYP2C19 inhib inactive.
Screening COc1ccc(C(CCN2CCOCC2)c2c(OC)cc(OC)c3c(C)cc(=O)oc23)cc1 (stereo not drawn) returned Cav3 T inh inactive.
Screening CC(=O)NC(CC(=O)NCC(c1ccco1)N(C)C)c1ccccc1 (stereo not drawn) returned CYP2C9 act inactive, CYP2C9 inhib inactive, CYP2C19 activ inactive, Cav3 T inh inactive and CYP2C19 inhib inactive.
O=C(c1cc2ccccn2n1)N1CCN(c2ccccn2)CC1 was read as CYP2C9 act inactive, CYP2C9 inhib inactive, CYP2C19 activ inactive, Cav3 T inh inactive and CYP2C19 inhib 55.
For O=C(CSc1nnc(-c2ccco2)n1Cc1ccco1)NCc1ccccc1 the results were CYP2C9 act inactive, CYP2C9 inhib 85, CYP2C19 activ inactive, Cav3 T inh inactive and CYP2C19 inhib 66.
COc1cccc(C2C(C(=O)Nc3nc4ccccc4s3)=C(C)NC3=C2C(=O)CC(C)(C)C3)c1OC (stereo not drawn) was read as CYP2C9 act inactive, CYP2C9 inhib inactive, CYP2C19 activ inactive and CYP2C19 inhib inactive.
`CC(C)(Oc1ccc(Cl)cc1)C(=O)OCn1nnc2ccccc2c1=O` gave CYP2C9 act inactive, CYP2C9 inhib 51, CYP2C19 activ inactive, Cav3 T inh inactive and CYP2C19 inhib inactive.
Cc1noc(C)c1COC(=O)C1CC(O)CN1S(=O)(=O)c1ccc(Cl)cc1 (stereo not drawn) was read as CYP2C9 act inactive, CYP2C9 inhib inactive, CYP2C19 activ inactive, Cav3 T inh inactive and CYP2C19 inhib 71.
Screening CCCN(Cc1cc2cccc(C)c2[nH]c1=O)C(=O)c1cccc(OC)c1 returned Cav3 T inh inactive.
`CCNC(=O)COc1ccc(-c2ccccc2)cc1` gave CYP2C9 act inactive, CYP2C9 inhib inactive, CYP2C19 activ inactive, Cav3 T inh inactive and CYP2C19 inhib 62.
`CC(=O)N1[C@H](Cc2ccccc2)C=C[C@]1(C)C(=O)NCc1ccc(C)o1` gave Cav3 T inh inactive.
For CCCc1[nH][nH]c(=O)c1C(c1ccc(Cl)cc1)C(C#N)C#N (stereo not drawn) the results were Cav3 T inh inactive.
CCn1ncc(/C=N\NC(=O)c2ccc3c(c2)c(C)c(C)n3Cc2ccccc2)c1C was read as CYP2C9 act inactive, CYP2C9 inhib 93, CYP2C19 activ inactive, Cav3 T inh -5.7 and CYP2C19 inhib 73.
For COc1ccccc1-c1noc(-c2ccccc2C(=O)Nc2cccnc2)n1 the results were CYP2C9 act inactive, CYP2C9 inhib inactive, CYP2C19 activ inactive, Cav3 T inh inactive and CYP2C19 inhib inactive.
CN(C)/C=C1\C(=O)N(c2ccc(Oc3ccccc3)cc2)CS1=O (stereo not drawn) was read as CYP2C9 act inactive, CYP2C9 inhib inactive, CYP2C19 activ inactive, Cav3 T inh inactive and CYP2C19 inhib inactive.
For CCCNC(=O)NS(=O)(=O)c1cnccc1Sc1ccc(Cl)c(Cl)c1 the results were CYP2C9 act inactive, CYP2C9 inhib inactive, CYP2C19 activ inactive, Cav3 T inh inactive and CYP2C19 inhib inactive.
For CN1CCN(C(=O)c2cc3sccc3n2CC(=O)c2ccccc2)CC1 the results were CYP2C9 act inactive, CYP2C9 inhib inactive, CYP2C19 activ inactive, Cav3 T inh inactive and CYP2C19 inhib inactive.
CCOC(=O)C1NC(=O)CC1c1ccccc1 (stereo not drawn) was read as CYP2C9 act inactive, CYP2C9 inhib inactive, CYP2C19 activ inactive, Cav3 T inh inactive and CYP2C19 inhib inactive.
Screening CCCc1[nH][nH]c(=O)c1C(c1ccc(Br)cc1)C(C#N)C#N (stereo not drawn) returned CYP2C9 act inactive, CYP2C9 inhib 61.2, CYP2C19 activ inactive, Cav3 T inh inactive and CYP2C19 inhib inactive.
For O=[N+]([O-])c1ccc(S(=O)(=O)N2CCN(Cc3c[nH]c4ccccc34)CC2)cc1 the results were CYP2C9 act inactive, CYP2C9 inhib inactive, CYP2C19 activ inactive, Cav3 T inh inactive and CYP2C19 inhib inactive.
CC(NC(=O)c1ccco1)c1ccc2c(c1)OCCO2 (stereo not drawn) was read as Cav3 T inh inactive.
CCOC(=O)c1c(C)[nH]c(C(=O)Cn2nnc(-c3ccccc3)n2)c1C was read as CYP2C9 act inactive, CYP2C9 inhib inactive, CYP2C19 activ inactive, Cav3 T inh inactive and CYP2C19 inhib 58.9.
`Cn1c(SCC(=O)NCc2cccs2)nnc1-c1ccco1` gave CYP2C9 act inactive, CYP2C9 inhib inactive, CYP2C19 activ inactive, Cav3 T inh inactive and CYP2C19 inhib inactive.

Screening results from PubChem BioAssay.
